# Where “and” joins values, the source holds several entries; their conditions need not be identical. Equal values may be shown once. Records with an inconclusive call do not appear. Calls of active or inactive are those of the source. The call rests on the fitted dose curve; in most records, active means well fitted inhibition curve with a large enough effect; inconclusive means small, poorly fitted or top-dose-only effect; inactive means flat fitted curve, though single readings scatter.
# Molecular target: Ubiquitin carboxyl-terminal hydrolase 1 (Homo sapiens) (UniProt O94782)
# Sequence (O94782 whole entry, looked up): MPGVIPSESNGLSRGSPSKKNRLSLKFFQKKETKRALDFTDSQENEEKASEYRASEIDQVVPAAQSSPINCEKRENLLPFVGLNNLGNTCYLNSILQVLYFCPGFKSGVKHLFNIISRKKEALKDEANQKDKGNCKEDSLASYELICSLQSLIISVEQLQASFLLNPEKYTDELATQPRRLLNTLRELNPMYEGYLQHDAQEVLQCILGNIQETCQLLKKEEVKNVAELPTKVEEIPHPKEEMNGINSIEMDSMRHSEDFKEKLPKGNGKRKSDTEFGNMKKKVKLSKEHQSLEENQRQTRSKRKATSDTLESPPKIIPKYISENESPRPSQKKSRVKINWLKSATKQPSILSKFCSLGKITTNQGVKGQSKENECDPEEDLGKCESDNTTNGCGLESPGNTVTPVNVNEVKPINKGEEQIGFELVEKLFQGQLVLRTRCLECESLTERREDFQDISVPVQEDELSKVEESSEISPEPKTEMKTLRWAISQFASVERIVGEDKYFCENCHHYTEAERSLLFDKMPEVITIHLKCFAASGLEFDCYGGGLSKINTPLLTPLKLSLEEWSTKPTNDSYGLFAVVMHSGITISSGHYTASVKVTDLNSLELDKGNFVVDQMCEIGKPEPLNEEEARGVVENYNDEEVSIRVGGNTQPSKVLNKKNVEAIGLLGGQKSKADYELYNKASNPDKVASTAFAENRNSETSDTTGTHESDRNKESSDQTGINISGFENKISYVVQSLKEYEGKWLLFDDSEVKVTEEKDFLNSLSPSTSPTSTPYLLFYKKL
# Assay: Inhibitors of USP1/UAF1: SAR in Primary Assay
# Details: Recombinant USP1/UAF1, Ub-Rhodamine cleavage fluorescence; series mostly up to 57.1 µM; activity change, negative = inhibition: at the top concentration
# Text: Deubiquitinating enzymes (DUBs) are a class of enzymes that can cleave isopeptide bond formed between the C-terminal carboxylate of ubiquitin and a lysine side-chain amino group on the target protein. Among them, ubiquitin specific proteases (USPs) constitute the largest DUB family. Human USPs are emerging as promising targets for pharmacological intervention because of their connection to a number of human diseases, including prostate, colon and breast cancer (1, 2), pediatric acute lymphoblastic leukemia (3), and familial cylindromatosis (4). The advantage of inhibiting USPs lies in the potential specificity of therapeutic intervention that can lead to better efficacy and reduce nonspecific side effects. In a collaboration between the University of Delaware and the NIH Chemical Genomics Center, a high-throughput screen assay was developed to screen for USP1/UAF1 inhibitors (5). This assay was used to test the analogs that were synthesized based on SAR around the original hit. NIH Chemical Genomics Center [NCGC] NIH Molecular Libraries Probe Centers Network [MLPCN] MLPCN Grant: DA030552-01 Assay Submitter (PI): Zhihao Zhuang, University of Delaware 1. Priolo, C., et al. (2006) The isopeptidase USP2a protects human prostate cancer from apoptosis. Cancer Res 66, 8625-8632 2. Popov, N., et al. (2007) The ubiquitin-specific protease USP28 is required for MYC stability. Nat Cell Biol 9, 765-774 3. De Pitta, C., et al. (2005) A leukemia-enriched cDNA microarray platform identifies new transcripts with relevance to the biology of pediatric acute lymphoblastic leukemia. Haematologica 90, 890-898 4. Kovalenko, A., et al. (2003) The tumour suppressor CYLD negatively regulates NF-kappaB signalling by deubiquitination. Nature 424, 801-805 5. Chen, J., et al. (2011) Selective and cell-active inhibitors of the USP1/ UAF1 deubiquitinase complex reverse cisplatin resistance in non-small cell lung cancer cells. Chem Bio 18(11):1390-400.
# 3 microliters of reagents (buffer in columns 3 and 4 as negative control and 1nM USP1/UAF1 complex in columns 1, 2, and 5-48) are dispensed into Greiner black solid bottom 1536-well assay plates. Compounds are then transferred via Kalypsys pin tool equipped with 1536-pin array (10nl slotted pins, V&P Scientific, San Diego, CA). Following an incubation step of 15 min at room temperature, 1ul of Ub-Rho substrate (150nM final concentration) is added to initiate the reaction. The plates are immediately centrifuged at 1000 rpm for 15 seconds, and subsequently transferred to a ViewLux high-throughput CCD imager (PerkinElmer) wherein kinetic measurements of fluorescence are acquired using 480 nm excitation/540 nm emission filter set (6 reads every 60 seconds, see Table 1). All reagents are diluted in an assay buffer consisting of 50mM HEPES (pH 7.8), 0.5mM EDTA, 0.1 mg/ml BSA, 1mM TCEP, and 0.01% Tween-20.
Structure (SMILES),Potency,"activity change, negative = inhibition"
N#Cc1c(-c2ccccc2C(F)(F)F)nc2ccccc2c1NCc1ccc(-c2cccnc2)cc1,9610 nM (active),
Cc1cnc(-c2ccccc2C(C)C)nc1NCC1CCN(c2cccnc2)CC1,48.2 nM (active),
c1cncc(-c2ccc(CNc3nc(N4CCOCC4)nc4ccccc34)cc2)c1,,-18.2% (inactive)
Cc1nc(NCc2ccc(-c3cccnc3)cc2)c2ccccc2n1,,-15.4% (inactive)
Cc1cnc(-c2ccccc2C(C)C)nc1NCc1ccc(-c2ccnc(C(F)(F)F)c2)cc1,383 nM (active),
Cc1ccc(N2CCC(CNc3nc(-c4ccccc4C(C)C)ncc3C)CC2)cn1,171 nM (active) and 60.7 nM (active),
CC(C)c1ccccc1-c1ncc(N(C)C)c(NCc2ccc(-c3cccnc3)cc2)n1,152 nM (active),
CC(C)c1ccccc1-c1nccc(NCc2ccc(-c3cccnc3)cc2)n1,121 nM (active),
Cc1cnc(-c2ccccc2C(C)C)nc1NCC1CCN(c2cccnc2)C1 (stereo unspecified),429 nM (active),
FC(F)(F)c1ccccc1-c1nc(NCC2CCN(c3cccnc3)CC2)c2ccccc2n1,607 nM (active),
Cc1cnc(-c2ccccc2C2COC2)nc1NCC1CCN(c2cccnc2)CC1,,-6.08% (inactive)
FC(F)c1ccccc1-c1nc(NCc2ccc(-c3cccnc3)cc2)c2ccccc2n1,1360 nM (active),
FC(F)(F)c1ccccc1-c1nc(NCC#Cc2cccnc2)c2ccccc2n1,4.82 µM (active) and 7.64 µM (active),
N#Cc1cccc(-c2ccc(CNc3nc(-c4ccccc4C(F)(F)F)nc4ccccc34)cc2)c1,2710 nM (active),
CC(C)c1ccccc1-c1ncc(F)c(NC(C)(C)c2ccc(-c3cccnc3)cc2)n1,192 nM (active),
Cc1ccc(-c2ccc(CNc3nc(-c4ccccc4C(C)C)ncc3F)cc2)cn1,76.4 nM (active),

Structure (SMILES),Potency,"activity change, negative = inhibition"
Cc1ccc(-c2ccc(CNc3nc(-c4ccccc4C(C)C)nc4ccccc34)cc2)cn1,136 nM (active),
Cc1cnc(-c2ccccc2C(C)C)nc1NCc1cccs1,215 nM (active),
FC(F)(F)c1ccc(-c2ccc(CNc3nc(-c4ccccc4C(F)(F)F)nc4ccccc34)cc2)cn1,4290 nM (active),
Cc1cnc(-c2ccccc2CO)nc1NCC1CCN(c2cccnc2)CC1,7640 nM (active),
Cc1cc(NCc2ccc(-c3cccnc3)cc2)nc(-c2ccccc2C(C)C)n1,482 nM (active),
Cc1ccc(N2CCC(CNc3nc(-c4ccccc4C(C)C)ncc3F)CC2)cn1,96.1 nM (active),
FC(F)(F)c1cccc(-c2nc(NCc3ccc(-c4ccnc(C(F)(F)F)c4)cc3)c3ccccc3n2)c1,,-0.42% (inactive)
Cc1cnc(-c2ccccc2C(C)C)nc1NCc1ccc(C#N)cc1,482 nM (active),
COc1ccccc1-c1nc(NCc2ccc(-c3cccnc3)cc2)c2ccccc2n1,681 nM (active),
FC(F)(F)c1ccccc1-c1nc(NCc2ccc(N3CCOCC3)cc2)c2ccccc2n1,7640 nM (active),
Fc1cnc(-c2ccccc2C(F)F)nc1NCC1CCN(c2cnccn2)CC1,2410 nM (active),
CC(C)c1ccccc1-c1nc2c(c(NCc3ccc(-c4cccnc4)cc3)n1)CCC2,136 nM (active),
Cc1cnc(-c2ccccc2C(C)O)nc1NCC1CCN(c2cccnc2)CC1 (stereo unspecified),2410 nM (active),
Cc1ccc(-c2ccc(C(C)Nc3nc(-c4ccccc4C(C)C)ncc3C)cc2)cn1 (stereo unspecified),341 nM (active),
Fc1cc(Cl)cc(-c2ccc(CNc3nc(-c4ccccc4C(F)(F)F)nc4ccccc34)cc2)c1,2410 nM (active),

# — PubChem BioAssay AID651605 (National Center for Advancing Translational Sciences (NCATS), 2012)
